Screening results: PubChem, National Center for Advancing Translational Sciences (NCATS)
p53 reactivator – mutant p53 re-activation in reporter cells; H1299 p53-A138V BP100-luciferase reporter, luminescence, 24 h; Potency, µM (highest dose often 92.2 µM), for inactives: at the top dose activity change, positive = activation, usual class: activators; 0.063% of 320,000 active; AID 504706; active = well fitted activation curve with a large enough effect; inconclusive = small, poorly fitted or top-dose-only effect; inactive = no such curve, though single readings can be large or run the other way; note: potency is the fitted concentration of half-maximal effect; % of control where 0% means no effect; nearly all actives have a fitted effect of over 45% in size
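p53-null H1299 cells stably carrying temperature-sensitive p53-A138V and a BP100-luciferase reporter were pinned with compounds (4-point, 1:5 series) and held 24 hrs at 37 deg C. Luminescence was read 10 min after detection reagent.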
ClpP mod – qHTS Assay for Activators of ClpP | purified B. subtilis ClpP, FRET peptide cleavage, 20 min | 1.9% of 340,000 active | AID 651965, 2013 | Potency, µM (titrated, usually from 57.5 µM), without a hit: at the highest dose activity change, negative = active; active = well fitted falling curve with a large enough effect; inconclusive = small, poorly fitted or top-dose-only effect; inactive = no such curve, though single readings can be large or run the other way; note: potency is the fitted concentration of half-maximal effect; the source files actives as falling curves though it sought activators and does not explain the sign; nearly all actives have a fitted effect of over 65% in size
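ClpP 10 microg/mL final, pH 8 Tris/KCl buffer with BSA, glycerol, Tween-20; compound pinned in; FRET-FV substrate; RT 20 min; Ex320/Em430; ΔFRET vs ADEP 5.8 microM, DMSO, no enzyme.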
KCNH2 WT inh – blocks the wildtype human KCNH2 potassium channel. 0.37% of 340,000 active. activity change, % at 1.84 µM. U2OS, BacMam KCNH2, thallium flux FluxOr; hits give low values;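 active = maximum activity change below -70%; inconclusive = maximum activity change between -70% and -50%; inactive = maximum activity change above -50%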; note: % is set by controls: 0 for no effect and ±100 for the full control effect
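U2OS cells were transduced with wild-type KCNH2 virus (2.03 x 10^8 / mL) for 4 h at room temperature, then cultured overnight at 37 C. Thallium flux was read with FluxOr dye. Rate constants were normalized to DMSO controls.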
TRPV1 ag – human TRPV1 agonism; Q8NER1; TRPV1-expressing cells, Fluo-8 calcium influx, agonist mode; activation, % at 8.33 µM; 0.19% of 320,000 active; AID 540275; in the data active = activation above about 80%; inconclusive = between about 30% and that limit; note: 0% is about no effect
Target sequence (Q8NER1 whole entry, looked up): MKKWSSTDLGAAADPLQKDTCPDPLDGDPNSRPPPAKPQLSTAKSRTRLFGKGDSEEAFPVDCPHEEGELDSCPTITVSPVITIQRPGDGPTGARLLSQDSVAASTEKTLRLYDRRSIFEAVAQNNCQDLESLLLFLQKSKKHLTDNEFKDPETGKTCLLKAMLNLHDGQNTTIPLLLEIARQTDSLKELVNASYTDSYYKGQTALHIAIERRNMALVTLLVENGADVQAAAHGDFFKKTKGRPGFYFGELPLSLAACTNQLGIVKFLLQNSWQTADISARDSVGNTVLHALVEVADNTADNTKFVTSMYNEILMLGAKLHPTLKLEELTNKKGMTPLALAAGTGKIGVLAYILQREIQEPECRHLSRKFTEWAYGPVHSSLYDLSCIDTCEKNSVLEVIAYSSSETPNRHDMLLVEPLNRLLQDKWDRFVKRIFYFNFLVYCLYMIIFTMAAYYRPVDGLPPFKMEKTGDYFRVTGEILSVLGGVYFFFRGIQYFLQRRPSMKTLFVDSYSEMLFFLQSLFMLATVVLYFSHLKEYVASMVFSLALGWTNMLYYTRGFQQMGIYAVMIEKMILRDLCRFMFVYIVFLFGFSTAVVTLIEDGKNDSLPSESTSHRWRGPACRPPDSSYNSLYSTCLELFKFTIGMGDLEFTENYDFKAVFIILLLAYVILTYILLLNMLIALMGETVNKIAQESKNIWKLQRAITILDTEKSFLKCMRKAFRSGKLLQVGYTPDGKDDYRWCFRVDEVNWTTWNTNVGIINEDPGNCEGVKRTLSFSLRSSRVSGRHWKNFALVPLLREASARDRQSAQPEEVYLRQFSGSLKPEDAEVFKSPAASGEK
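TRPV1-expressing cells were cultured overnight at 35.5C and loaded with Fluo-8 calcium dye for 40 to 90 min at room temperature. After a 10 s baseline, compound was added and calcium influx was read kinetically for 3 min (ex 480/em 520 nm).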
TRPV1 potentiator – enhances activation of the human vanilloid receptor TRPV1; potentiation, % at 8.33 µM; TRPV1-expressing cells, Fluo-8 calcium influx, capsaicin EC20 potentiation; 0.02% of 320,000 active; in the data active = potentiation above about 80%; inconclusive = between about 30% and that limit; note: 0% is about no effect
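TRPV1-expressing cells were cultured overnight at 35.5C and loaded with Fluo-8 calcium dye for 40 to 90 min at room temperature. After a 10 s baseline, compound was added and calcium influx was read kinetically for 3 min (ex 480/em 520 nm).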
KCNH2 3.1 block – blocks the human KCNH2 3.1 channel isoform | U2OS KCNH2 3.1, thallium flux FluxOr; hits give low values | activity change, % (tested at about 1.8 µM) | 0.95% of 340,000 active;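 active = maximum activity change below -70%; inconclusive = maximum activity change from -70% to -50%; inactive = maximum activity change above -50%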;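 note: thallium influx rate constant from kinetic fluorescence after stimulation buffer; % is set by controls: 0 for no effect and ±100 for the full control effect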
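Virally transduced U2OS (3.1 isoform, 4 h infection in dark at RT) → overnight 37 C → FluxOr + Red40 in HBSS/HEPES, 45 min → stimulation buffer, 2 min kinetic read → rate constant vs DMSO controls.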
Starred values were filed as active, the others as inactive; u = inconclusive; x = no result shown; ! = a repeat was not active. Only some compounds are listed: those with a hit (about 2.6% of all), similar ones and a draw of the others.

SMILES	p53 reactivator	ClpP mod	KCNH2 WT inh	TRPV1 ag	TRPV1 potentiator	KCNH2 3.1 block
O=C(c1noc2c1CCCCC2)N1CCN(c2cccc(C(F)(F)F)c2)CC1	x	-7%	x	x	x	x
O=C(CCn1cnnn1)N1CCCC(Nc2ccc(F)c(F)c2)C1 (configuration not stated)	25%	32µM*	-4	-7	-23	4
Cc1ccccc1-c1nc2c3c(-c4ccccc4)c(-c4ccccc4)oc3ncn2n1	x	-14%	x	x	x	x
CCN1CCN(CCCN(Cc2ccco2)C(=S)Nc2ccccc2Cl)CC1	3%	x	9	-2	128*	-1
O=C(O)CCc1ccc(-c2ccccc2)n1Cc1ccco1	0%	28µM*	-1	-1	u	-3
CCOC(=O)c1ccccc1NC(=O)CSc1nnc(Cc2cccn2C)n1-c1ccc(F)cc1	-2%	17%	-87*	7	-5	-11
Cc1ccc(-c2cc(C(=O)N3CC(C)OC(C)C3)c3ccccc3n2)o1 (configuration not stated)	24%	14µM*	-23	11	-4	7
Cc1cccc(Cn2c(CN3CCC(C(=O)NCCc4ccccc4)CC3)cc3ccccc32)c1	x	-6%	x	x	x	x
CCN(CC)c1ccc(SS(=O)(=O)O)cc1	u	14µM*!	13	1	-1	-6
O=C1C(C=NCCN2CCOCC2)=C(O)c2ccccc21	u	28µM*	6	1	13	11
COc1ccc(CN(C)CC(O)COC(c2ccccc2)c2ccccc2)c(OC)c1OC (configuration not stated)	-8%	x	u	3	-4	-86*
O=c1[nH]c2ccccc2cc1CN(c1ccccc1)S(=O)(=O)c1ccccc1	-9%	32µM*	-2	17	12	-2
COc1ccc(C)cc1NC(=O)c1oc2ccc(S(=O)(=O)N(C)C3CCCCC3)cc2c1C	x	-8%	x	x	x	x
O=C(N/N=C/c1ccc(Br)s1)c1ccccn1	u	0%	3	87*	-19	-4
Cc1cccc(NC(=O)CN2C(=O)c3cccc4cccc2c34)c1C	x	14%	x	x	x	x
COc1ccc2c(c1)C=C/C2=C/c1ccc(N(C)C)cc1	x	-1%	x	x	x	x
O=C(c1ccncc1)N1CCN(C(=O)c2cccc3ccccc23)CC1	20%	14µM*	3	-3	1	-5
CCCCCC1CC(CC(=O)Nc2ccc([N+](=O)[O-])cc2)C(=O)O1 (configuration not stated)	-7%	3%	x	2	-3	-71*
Cc1nc2cc(-c3cccs3)[nH]n2c(=O)c1C	x	14µM*	4	x	x	3
COC(=O)[C@]1(Cc2ccccc2)N[C@H](c2ccc(-c3cc(C(C)=O)cs3)cc2)[C@@H]2C(=O)N(C)C(=O)[C@@H]21	-4%	18µM*	7	-1	-1	4
O=C(c1ccccc1Br)N(Cc1ccccc1F)C1CCS(=O)(=O)C1 (configuration not stated)	x	1%	x	x	x	x
C=CCNc1ncnc2c1[nH]c1ccc(C)cc12	u	16µM*	-6	9	20	-9
FC(F)(F)c1nnc2c(Sc3ccc(Cl)cc3)nc3ccccc3n12	2%	-4%	-6	-3	-7	1
CCc1ccccc1Oc1nc(NCCOC)nc2cc(-c3ccccc3)sc12	x	22µM*	x	x	x	x
Cc1c(CNC(C)CCc2ccccc2)c(C(=O)O)c(C)n1Cc1ccc(F)cc1 (configuration not stated)	x	-4%	x	x	x	x
SMILES	p53 reactivator	ClpP mod	KCNH2 WT inh	TRPV1 ag	TRPV1 potentiator	KCNH2 3.1 block
CCOC(=O)N1CCc2c(sc3c2c(=O)n(CCc2ccccc2)c(=O)n3Cc2cc(C)ccc2C)C1	x	-18%	x	x	x	x
Cc1ccccc1CN1CCN(C(=O)[C@H]2O[C@@H](n3cnc4c(N)ncnc43)[C@H](O)[C@@H]2O)CC1	x	-2%	x	x	x	x
COc1ccc(/C=N/NC(=O)c2nc(-c3ccccc3)cc(-c3ccccc3)n2)cc1OC	20%	-17%	-4	1	7	-72*
O=C(NCc1ccco1)c1cnc2sccn2c1=O	5%	u	1	3	11	4
CCOc1ccc(-c2cc(C(=O)NC3CCCCC3)[nH]n2)c(C)c1	x	-1%	x	x	x	x
CCN(CC)CCNC(=O)c1cn(CCOC)c(=O)c2c1c1ccccc1n2C	-2%	4%	-5	-3	2	u
COC(=O)C1=C(C)NC2=C(C(=O)CC(C)(C)C2)C1c1cn(Cc2ccc(Br)cc2)nc1-c1ccccc1 (configuration not stated)	-5%	32µM*	-49	1	-15	u
Brc1ccc(CN2CCSCC2)cc1	2%	-1%	-15	-3	5	-174*
CCC(C)NC(=O)c1c(N)n(/N=C/c2cccnc2)c2nc3ccccc3nc12 (configuration not stated)	1%	25µM*	-5	8	-5	-4
CCOC(=O)NN1C(=O)c2ccccc2NC1c1ccc(N(C)C)cc1 (configuration not stated)	8%	1%	4	14	4	-4
COc1ccc(NC(=O)CN2CCN(CC(=O)Nc3ccc(OC)cc3)CC2)cc1	23%	2%	-92*	1	24	-108*
O=C(Nc1cccc(C(F)(F)F)c1)Nc1ccc2nc([C@@H]3O[C@H](CO)[C@@H](O)[C@H](O)[C@H]3O)[nH]c2c1	x	-1%	x	x	x	x
CCOC(=O)c1ccc(N2CCN(c3cc(Cl)ccc3C)CC2)c(NC(=O)Nc2cccc(OC)c2)c1	x	4%	x	x	x	x
Cc1ccc(C(=O)c2c3ccc(C(F)(F)F)cc3[n+]([O-])n2CCC(N)=O)cc1	10%	-2%	1	8	-13	24
COc1ccc(OC)c(-n2c(C)ccc2-c2ccc(S(C)(=O)=O)cc2)c1	2%	28µM*	9	6	0	-27
N#CC1=C(N)C(C#N)(C#N)C(c2cccnc2)C2CC(c3ccccc3)CC=C12 (configuration not stated)	-29%	83%	6	8	1	1
CCN1CCN(C(=O)Cn2c(=O)sc3ccccc32)CC1	1%	0%	-2	x	x	1
